Experimental findings from PubChem BioAssay AID504843 (Broad Institute, 2011) are described below.

The structures appear in SMILES notation. Among all 1,200 compounds or so, about 360 (30%) were called active. These entries were drawn from the full list. Entries with a potency or affinity are not part of this list. Unmarked numbers belong to inactive results. No rule for the calls is given here.

A short description of the experiment: bacterial growth inhibition, dose response, counter-screen, BacTiter-Glo luminescence, cherry-picked samples (AID 504843).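 Also: growth measured after 8 h incubation at 30 °C; 0% = median of sample compound wells and -100% = antibiotic control wells.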 The note with it: BacTiter-Glo ATP luminescence; series mostly up to 15 µM; activity change, negative = inhibition: at the top concentration. A general note: Counterscreens check selectivity or assay interference.
For the compound `Cc1cccn2c(=O)c3cc(S(=O)(=O)c4ccccc4)c(=N)n(Cc4ccco4)c3nc12`, the “activity change, negative = inhibition” value was 0.723%.
For `O=C(O)[C@@H](c1ccccc1)N1Cc2ccccc2C1=O`, the “activity change, negative = inhibition” value is -11.7%.
Take `CC1CC(=O)N(c2ccc(Br)cc2)C(=O)C1`: the “activity change, negative = inhibition” value is 18.8%.
Next, `COc1ccc(OCc2nnc(SCC(=O)N3C(C)CCCC3C)o2)cc1` (stereo not drawn): -3.56%.
For the compound `CC(C)(C)c1cc(NS(=O)(=O)c2ccc3c(c2)OCCO3)on1`, the “activity change, negative = inhibition” value was 17.8%.
The figure for `O=C(COc1ccc([N+](=O)[O-])cc1)Nc1cccc2nsnc12` is -9.01%.
The figure for `Cc1cc(NC(=O)c2ccc([N+](=O)[O-])cc2)n(C)n1` is 1.54%; for `COc1ccc2nc(SCC(=O)Nc3cc(OC)c(OC)cc3C(=O)O)c(C)cc2c1` it is 21.4%.
Regarding `O=C(Nc1ccc(S(=O)(=O)Nc2ncccn2)cc1)c1cncc(Br)c1`, the “activity change, negative = inhibition” value was -5.7%.
Take `Cc1ccc(S(=O)(=O)CCNC(=O)Cc2ccc(Cl)cc2)cc1`: the “activity change, negative = inhibition” value was -3.22%.
The figure for `O=C(COC(=O)C12CC3CC(CC(Br)(C3)C1)C2)Nc1cccnc1Cl` is 9.7%; for `Cc1ccnc(SCCn2c(N3CC(C)CC(C)C3)nc3c2c(=O)n(C)c(=O)n3C)n1` (stereo not drawn) it is 9.46%; for `Cc1cc(N2C(=O)c3ccc(C(=O)Nc4ccc(O)cc4C(=O)O)cc3C2=O)no1` it is 14.9%.
The figure for `O=C(N/N=C/C1=C(N2CCOCC2)C(=C\c2ccccc2)/CC1)Nc1ccccc1` is -7.2%.
The figure for `COc1cccc(C2C(C(=O)OC(C)C)=C(C)Nc3ncnn32)c1` (stereo not drawn) is 2.28%; for `COc1ccc(Nc2nc3ccccc3nc2-n2nc(C)cc2C)cc1` it is -10.8%.
`Cc1csc(NC(=O)c2c(-c3c(Cl)cccc3Cl)noc2C)n1`: the “activity change, negative = inhibition” value was 4.31%.
Next, `COc1cc(OC)c2c(C)cc(=O)oc2c1`: 8.9%; `COc1cccc(-n2c(SCc3ccccn3)nc3c(c2=O)SCC3)c1`: 22.4%; `COc1ccc(NC(=O)c2ccccc2[N+](=O)[O-])cc1OC`: -18.3%.
Take `CCN(CC)CCCn1c(C)cc2c(c1=O)C(c1cccc(Cl)c1)C(C#N)=C(N)O2` (stereo not drawn): the “activity change, negative = inhibition” value was 3.02%.
For `O=C(CSc1ncccn1)N/N=C/c1cccs1`, the “activity change, negative = inhibition” value was -0.264%.
Next, `Cc1ccnc(SCC(=O)c2cccs2)n1`: -4.97%; `COc1ccccc1N1CCN(CC(=O)Nc2ccc3c(c2)OCCO3)CC1`: -14.6%; `COc1cc(NC2c3ccccc3C(=O)N2Cc2ccc3c(c2)OCO3)cc(OC)c1OC` (stereo not drawn): -2.35%.
With `COc1cccc(C(=O)NCCS(=O)(=O)NCc2ccccn2)c1`, the “activity change, negative = inhibition” value was 5.11%.
The figure for `COc1ccc(C(=O)NC(C(=O)NCc2ccccn2)C(C)C)cc1` (stereo not drawn) is -10.4%; for `Cc1nn2c(SCC(=O)c3cccs3)cc(C(C)(C)C)nc2c1-c1ccccc1` it is 8.2%; for `O=c1[nH]c(-c2ccccn2)nc2ccccc12` it is 6.12%.
As to `CC1=NCC(C)c2c1[nH]c1ccccc21` (stereo not drawn), the “activity change, negative = inhibition” value was 1.9%.
`O=C(CNC(=O)c1ccccc1)NC1(C(=O)NC2CCCC2)CCCCC1`: the “activity change, negative = inhibition” value is 6.99%.
As to `COC(=O)c1sccc1NC(=O)c1ccc2c(c1)OCO2`, the “activity change, negative = inhibition” value was 11.9%.
Take `COc1ccc(Cl)cc1C(=O)NCCN(C)C`: the “activity change, negative = inhibition” value was 2.99%.
As to `CCCCN1C(=O)C(CC(=O)NCC)SC1=Nc1ccccc1` (stereo not drawn), the “activity change, negative = inhibition” value was 2.84%.
Next, `C=C1CSc2nc(=O)c3c4c(sc3n21)CCCC4`: -6.35%.
Next, `COc1ccc(CCNC(=O)CN2CCOc3ccccc32)cc1OC`: -5.09%.
Next, `COC(c1ccccc1)c1nnc(CCC(=O)N(C)C(C2CC2)C2CC2)o1` (stereo not drawn): -20.5%; `O=C(CCNC(=O)C1CCN(S(=O)(=O)c2ccc(F)cc2)CC1)Nc1nccs1`: 8.89%; `O=C(Nc1ccccc1F)C1CCN(C(=O)Cc2ccccc2)CC1`: 8.63%.
As for `O=C(CCC(=O)Nc1ccccc1)N/N=C/c1ccncc1`, the “activity change, negative = inhibition” value was -9.65%.
Next, `CC(=O)Nc1ccc(NC(=O)CSc2ccccn2)cc1`: -6.37%; `C/C=C(/C)C(=O)Nc1cccc(C2=NOC3(C2)C[C@H](C(N)=O)N(C(=O)c2ccc(Cl)cc2)C3)c1` (stereo partly drawn): 14.6%; `Cc1ccc(S(=O)(=O)N2CCC(C(=O)Nc3nnc(C)s3)CC2)cc1`: 11.9%.
The figure for `Cc1nc2ccc(NC(=O)C3CCN(S(=O)(=O)c4cccs4)CC3)cc2s1` is 16.2%; for `Cc1noc(C)c1COc1ccccc1C(=O)NC1CCC(C)CC1` (stereo not drawn) it is 14.2%.
The figure for `N#Cc1cccc(C(=O)OCC(=O)NCc2ccco2)c1` is 21.7%; for `Cc1cccc(N(CC(=O)NC(C)(C)C)C(=O)CCC(=O)Nc2nccs2)c1` it is 16.4%; for `CS(=O)(=O)N(CC(=O)NC1CCCC1)c1cccc(F)c1` it is 19.6%.
As for `O=c1cc(O)nc[nH]1`, the “activity change, negative = inhibition” value was -4.28%.
Regarding `CCOc1cc(C(=O)N2CCCN(C)CC2)cc(OCC)c1OCC`, the “activity change, negative = inhibition” value is 13.9%.
Consider `O=C(Cn1cc2c(n1)CCCCC2)N1CCc2ccccc2C1`, for which the “activity change, negative = inhibition” value is -1.73%.
The figure for `COc1ccc(CN(C(=O)/C=C/c2ccccc2Cl)C2CCS(=O)(=O)C2)cc1` (stereo not drawn) is -0.177%; for `Cn1c(-c2ccccc2)cnc1SCc1nc2ccccc2c(=O)[nH]1` it is -13.3%.
